High-throughput results from PubChem.
Sampled rows, rich in hits. Any-hit rate of the full collection: about 0.93%.
RPL19A-GFP yeast: RPL19A-GFP expression modulators in yeast, primary screen, cell-based, S. cerevisiae, multiplex flow cytometry, MLPCN; S. cerevisiae RPL19A-GFP strain, 3 h; stronger effect = lower value; percent response vs DMSO, % at 10 µM; 330,000 tested, 0.3% active; AID 2025, 2009;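 active = percent response vs DMSO below 50%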;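 note: median channel GFP fluorescence of the barcoded RPL19A-GFP strain; ratio of sample median GFP to plate DMSO average so 100% = DMSO; lower means less RPL19A-GFP as with rapamycin TOR inhibition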
MEP2 TOR yeast: modulators of MEP2-GFP levels in yeast, primary screen, S. cerevisiae, multiplex flow cytometry, MLPCN library; S. cerevisiae MEP2-GFP strain, 3 h; 100% = DMSO control level; GFP response vs DMSO, % at 10 µM; 330,000 tested, 0.51% active; AID 2016, 2009;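 active = GFP response versus DMSO above a set limit, roughly screen mean plus 3 SD, cut at about 180% in these data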;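 note: median GFP fluorescence of the barcode-gated MEP2-GFP cells per well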
LAP4 TOR yeast: modulators of LAP4-GFP expression in yeast, primary screen, S. cerevisiae, multiplex flow cytometry, MLPCN library. 3 h; median GFP as percent of DMSO wells. GFP response vs DMSO, % at 10 µM. 320,000 tested, 0.34% active. AID 2023, 2009;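 active = GFP response vs DMSO above a set limit, about the screen mean plus 3 SD, cut at about 150% in these data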
AGP1 TOR yeast: modulators of AGP1-GFP expression in yeast TOR pathway, primary screen, cell-based, multiplex flow cytometry, S. cerevisiae, MLPCN library; GFP response vs DMSO, % at 10 µM; 320,000 tested, 0.02% active; 3 h; GFP as percent of DMSO wells; AID 2066, 2009;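 active = GFP response relative to DMSO above a set limit, near screen average plus 3 SD, cut at about 150% in these data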;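 note: median GFP channel fluorescence of the gated AGP1 strain per well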
CIT2-GFP yeast: modulators of CIT2-GFP expression in yeast, primary screen, S. cerevisiae, GFP fusion, multiplex flow cytometry, MLPCN library; AID 2029, 2009; GFP response vs DMSO, % at 10 µM; 320,000 tested, 0.065% active; S. cerevisiae CIT2-GFP strain, 3 h; 100 means same as DMSO wells;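 active = GFP response relative to DMSO above a set limit, near the screen mean plus 3 SD, cut at about 150% in these data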;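 note: ratio of well median GFP fluorescence to mean of DMSO wells on the plate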
LAP4 cherry2: LAP4-GFP expression modulators in yeast, confirmation, cell-based, second cherry pick, flow cytometry; shares compounds with LAP4 TOR yeast; S. cerevisiae LAP4-GFP strain, 3 h; GFP response vs DMSO, % at 10 µM; 590 tested, 20% active;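 active = GFP signal as percent of the solvent control above about 150%, meaning raised reporter expression, limit read from the data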;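 note: ratio of well median GFP fluorescence to plate DMSO mean so 100% = DMSO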
MEP2 cherry2: modulators of MEP2-GFP levels in yeast, confirmation, S. cerevisiae, flow cytometry GFP, second cherry picks | shares compounds with LAP4 TOR yeast | S. cerevisiae MEP2-GFP strain, 3 h | GFP response vs DMSO, % at 10 µM | 590 tested, 10% active | AID 2622, 2010;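 active = GFP signal above 150% of the solvent control wells, that is a rise of more than half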;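 note: median channel GFP fluorescence of all gated yeast cells per well; ratio of median GFP to plate DMSO average so 100% = DMSO level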
RPL19A GFP CP2: RPL19A-GFP modulators in TOR pathway yeast, confirmation, cell-based, S. cerevisiae, flow cytometry, second cherry pick | GFP response vs DMSO, % at 10 µM | shares compounds with LAP4 TOR yeast | AID 2623, 2010 | 590 tested, 3% active | S. cerevisiae RPL19A-GFP strain, 3 h; stronger effect = lower value; 100% means same as DMSO wells;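 active = under 65% GFP response relative to DMSO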;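 note: median GFP channel fluorescence per well over the all cells gate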
CIT2-GFP pick2: modulators of CIT2-GFP expression in yeast, confirmation, flow cytometry, second cherry pick, single plex. 590 tested, 8% active. shares compounds with LAP4 TOR yeast. S. cerevisiae CIT2-GFP strain, 3 h; DMSO control wells read 100%. GFP response vs DMSO, % at 10 µM. AID 2624, 2010;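 active = GFP response vs DMSO above about 150%, limit read from the data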;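 note: median green fluorescence per well over all gated yeast cells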
AGP1-GFP pick2: AGP1-GFP expression modulators, hit retest, confirmation, cell-based, flow cytometry, S. cerevisiae, cherry pick set 2. shares compounds with LAP4 TOR yeast. S. cerevisiae AGP1-GFP strain, 3 h. percent response vs DMSO, % at 10 µM. 590 tested, under 10 active. AID 2643, 2010;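 active = over 150 percent of DMSO response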;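 note: median GFP channel fluorescence over all cells without mother daughter split; sample median GFP divided by mean DMSO control so 100% equals DMSO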
s288c autofluor: compound autofluorescence in yeast s288c, dose response, artefact control for yeast TOR pathway GFP screen, s288c strain | shares compounds with LAP4 TOR yeast | S. cerevisiae s288c, 520 nm autofluorescence, flow cytometry, 3 h; stronger effect = higher value; zero means same as solvent-only cells | fluorescence change (kMESF span) at 33 µM | 610 tested, under 10 active | AID 2757, 2010;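 active = fluorescence span over the dose series, or activity score, above about 33, limit read from the data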
s288c autofl DR: autofluorescence of compounds in yeast s288c, dose response, artefact control for yeast TOR pathway GFP screen, primary hits, KU SAR, s288c parental. shares compounds with LAP4 TOR yeast. fluorescence change (span) at 33 µM. 110 tested, under 10 active. S. cerevisiae s288c parental, compound autofluorescence, flow cytometry, 3 h;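 active = fluorescence change span, or the activity score built from it, above 25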
TORC1 bypass: wild-type yeast growth inhibition sparing TORC1 bypass cells, mechanism study for yeast TOR pathway GFP screen, BY4741 wild type, TORC1 bypass strain; growth rating (0-3) at 30 µM; shares compounds with LAP4 TOR yeast; 120 tested, under 10 active; S. cerevisiae BY4741 spot growth rating, 48-72 h; stronger effect = lower value;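 active = growth rating at most 1 for wild type yeast while the TORC1 bypass strain still grows fully, rated 3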
Numbers without * were called inactive; · = no result given; [ ] = dose if it differs, or a comment.

SMILES | RPL19A-GFP yeast | MEP2 TOR yeast | LAP4 TOR yeast | AGP1 TOR yeast | CIT2-GFP yeast | LAP4 cherry2 | MEP2 cherry2 | RPL19A GFP CP2 | CIT2-GFP pick2 | AGP1-GFP pick2 | s288c autofluor | others
Cc1ccccc1OCC(=O)N1CCCc2ccccc21 | 104 | 105 | 103 | 105 | 102 | · | · | · | · | · | ·
Cc1onc(-c2c(F)cccc2Cl)c1C(=O)N=C(N)N1CC(C)OC(C)C1 (stereo not given) | 100 | 99 | 106 | 107 | 94 | · | · | · | · | · | ·
CN(C)c1ccc(P(=O)(OCc2ccccc2)C(O)c2ccccc2)cc1 (stereo not given) | 99 | 97 | 113 | 105 | 102 | · | · | · | · | · | ·
CCn1c(=O)c([N+](=O)[O-])c(NCCN(C)C)c2ccccc21 | 102 | 111 | 100 | 108 | 91 | · | · | · | · | · | ·
O=C(NC(=S)NNC(=O)c1ccccc1O)c1cccs1 | 110 | 100 | 91 | 96 | 91 | · | · | · | · | · | ·
COC(=O)c1sc(-c2ccc(Cl)cc2)cc1NC(=O)COCC(=O)O | 94 | 97 | 121 | 93 | 82 | · | · | · | · | · | ·
CC(=O)Oc1oc(-c2ccccc2)nc1C=Nc1ccc(N(C)C)cc1 | 101 | 98 | 110 | 102 | 94 | · | · | · | · | · | 0
Cc1ccc(C(=O)Oc2oc(-c3ccccc3)nc2C=Nc2ccc(N(C)C)cc2)cc1 | 104 | 94 | 101 | 95 | 91 | · | · | · | · | · | 1
CN(C)C(=O)C1CCC(=O)N1Cc1cccs1 (stereo not given) | 95 | 90 | 89 | 95 | 96 | · | · | · | · | · | ·
O=C(Nc1ccc(N2CCOCC2)cc1)C1CCN(S(=O)(=O)c2ccc3c(c2)OCCO3)CC1 | 123 | 340*[may fluoresce green] | 254*[may fluoresce green] | 124 | 231*[may fluoresce green] | 107 | 103 | 102 | 98 | 101 | 0.1
CCc1noc2c1/C(=N\O)CC(c1ccccc1)C2 (stereo not given) | 102 | 103 | 115 | 98 | 99 | · | · | · | · | · | ·
CCOC(=O)C1=C(O)c2ccccc2C(=O)/C1=C\c1ccc(C)cc1 | 82 | 111 | 186* | 72 | 80 | 187* | 221* | 100 | 162* | 93 | 41*
